Assay results from PMC13494018.

B1: d4r4_design_ppi_129_dldesign_0_cycle1_af2pred (protein)
chain: MEKVTEARDVALEAAGILELAGIKVPEYRKELSEKAKEAIREVAEAGREALEKGEEEYEKLEKVAEKVYKEAKKKAEEALKKKE
B2: d4r3_design_ppi_383_dldesign_0_cycle0_af2pred (protein)
chain: SSLASELNEKKAEERGLEYAKKRLDEKAKKALELAKQVPEVAAEVKKLVDEGKALLEKGDIGGAFAKMDEALKLAEKALAA
B3: d4r4_design_ppi_128_dldesign_0_cycle0_af2pred (protein)
chain: ESEKKYKELKEELEKAYKEAKKAILEASKLKPEEAKKKMEEILEEFKKKAYELISKALEQSADYGRELAKLAQEYYKELEELAKKLL
B4: d4r4_design_ppi_229_dldesign_0_cycle0_af2pred (protein)
chain: EKEEKIKKAKELAEKAKELAKKLKEAGEKDLEKAKKLLKEAREAAKKAIELAKEAGDEELAKKASDEQAKAQEAYAEAKAK
B5: d4r4_design_ppi_222_dldesign_0_cycle1_af2pred (protein)
chain: SLEKLKEYLENAEKERKKVLEAAKEARELAKKGEEEEAKKYLGNAVTDARLNLNEAAYDAGLDTSIGNKLAKEFGAEGEKIFK
B6: d4r4_design_ppi_2_dldesign_0_cycle1_af2pred (protein)
chain: DEKAKKAAEEAKKVAKEGREKLKEAEKLMKEGKYKEAAKLAAEVAKKAKEKAEEAEKISKSVAPYALLLENVADAAKALAKEAKEKI
B7: d4r3_design_ppi_300_dldesign_0_cycle1_af2pred (protein)
chain: SSAELTKEAKAKVEAAGAAADAAAAADPAAGAAAYTEAAQLALQESAKLDASKENKEAAEEMRKKGKEFAAKAKALRA
B8: d4r3_design_ppi_308_dldesign_0_cycle1_af2pred (protein)
chain: MEAEKKAEKALEELKKAAKKLEELAKKGGSVEEAEELNEKVLELRSEAKFYASKADEEFGKKVKEEAKKALEKAREAYKKLKE
B9: d4r3_design_ppi_464_dldesign_0_cycle1_af2pred (protein)
chain: SVSLEEQEARALARTYAEIAEKKIKEAPKDKELAEKIAKEVLEEAKKAAKDLPEYEEYTIELAEKRLKEILEKYAKKA
B10: d4r4_design_ppi_79_dldesign_0_cycle1_af2pred (protein)
chain: AGKAAYEKLKANMERREKKAEEAEKKDKKLGKFEAEKGIEFSKHAAEAAKKKAAEDPAYKEAAKYAKEAEEKFKKKLKELEK
B11: d4r4_design_ppi_2_dldesign_0_cycle0_af2pred (protein)
chain: DEKAKKMAEEARKAAEEGRKALKEARKLAKEGELEKAAKLAEETAKKAEEKAKEAEKLSKKVAPEALRLLGVADAAKTAAEEFKKKL
B12: d4r3_design_ppi_239_dldesign_0_cycle1_af2pred (protein)
chain: MEEAEKALKKAEELRAEAKRLGEIVSNPELGKKEAAKAGKKTPEEIEAWLKEVAAKAQELREEAAEYEAKAIRIK
B13: d4r4_design_ppi_123_dldesign_0_cycle0_af2pred (protein)
chain: SEAEKKTKEAAKLAYEAAKSNPEKGREYRKKAGELIATLSPEEAKKAAAEAQDAYAEGRAEKKLEELKKREEEK
B14: d4r4_design_ppi_87_dldesign_0_cycle0_af2pred (protein)
chain: AEENKAEGAKEAAEDAIEAALKKAEEDPEEGLKAAEKVKERVKKRAEEVEETEYGKKVGKEIKKKAEKALKEIEKKAKAAKAAK
B15: d4r3_design_ppi_381_dldesign_0_cycle1_af2pred (protein)
chain: GSSDELEKKTETKAYRSLSTKKAKEYSKDKELVKKIEEEAKTYEGALKARKETEEIVKEVKKKEEEEKKKKE
B16: d4r4_design_ppi_180_dldesign_0_cycle1_af2pred (protein)
chain: DDFEKALEELKKAGELLPEAAEIAEEAIKKATASKDLKEAAKILLEAAKKIAKIAKEAGNEEAAKAAAAAAQYARQLKAAA
B17: d4r4_design_ppi_229_dldesign_0_cycle1_af2pred (protein)
chain: EKEEKKKEAKELAEEAKKLAEELAKAAEEDLEKAKELYKKAKEAAGKAIKLAKEAGDKETAKEASENNFKAHENYAEGKFK
B18: d4r3_design_ppi_258_dldesign_0_cycle1_af2pred (protein)
chain: AAEEARKAKIQKMADRLLELSKKYGISLEDMKDMMSFSATDPADKAVGLALLDAGHAELAAAKAAEAARAEALAA
B19: d4r4_design_ppi_105_dldesign_0_cycle1_af2pred (protein)
chain: MEEIKKEVEETTKKAKEKLKELEKEAEKAGVKEAVEVAKKGKEKVEKLAKKAEKAVKEGNKNYALAKIDAIKDTTEAAEKQVKKLIKA
B20: d4r4_design_ppi_225_dldesign_0_cycle1_af2pred (protein)
chain: DELREQAERAKKRFEEAEKKLKEALEKGDKKEAIKYAERLKHLAEVAEKLAEEVEAAATNPETKELAERLKELAKRAKKLAEEALKK
B21: d4r4_design_ppi_58_dldesign_0_cycle0_af2pred (protein)
chain: EEELKKAKEEAEKAIKEAEEAAKKIEEGEAREGVKKIREIKKKLEEKGKESTPEAKKIYKEAAKKIAEIAHEGLEKRAEKKAK
B22: d4r3_design_ppi_239_dldesign_0_cycle0_af2pred (protein)
chain: EEKAKEAEKKSKEYREKARELAEDVRNPELGRERAREEGKKTEEEIEAWLAEKAKEAQELRQESAEYDAKAIILK
B23: d4r4_design_ppi_58_dldesign_0_cycle1_af2pred (protein)
chain: MEELKKAEEEAKKAVEEAKKYAELIAEGKSEEGIEKIKKIAEELKKKGKETTPEAAKIYEKAVKEIAKIAHEGLEKRAEKEAK
B24: d4r4_design_ppi_44_dldesign_0_cycle1_af2pred (protein)
chain: AKAKEEGKKLAKEATEEAKKLLDKAKEEVKKGGTYEEVKKYVDKGKEAAKKYGAKAKELPETAADVAKVIQDFYEESNEALAEAKRL
B25: d4r3_design_ppi_270_dldesign_0_cycle1_af2pred (protein)
chain: SAEEEKKKLLAIADEYAAKVKEAAADLEKAGAVLKEGITELVKLGAPNSVIAYLISKAVKAVGSKIMPYADEAIDEALKA
B26: d4r4_design_ppi_123_dldesign_0_cycle1_af2pred (protein)
chain: AAEAAKAAAAAALAKKAAQSSPEKARAYRKEAGALIAELSPAAAAAAAAAAQDAYADGVAEKVLSELEEKKKKE
B27: d4r4_design_ppi_227_dldesign_0_cycle1_af2pred (protein)
chain: GFKTKATAESGYERMKSIYEAFAKLGPKSPIYKEGAEKMKEYAEKLKELENSTEEEIEKLSKEGIEVGKKLKAEAEAK
B28: d4r4_design_ppi_34_dldesign_0_cycle0_af2pred (protein)
chain: VQKLIDEAAQEIQEARAHISGAEQYVLMGKEYLPEAKKDLEEAEKHIKKAKELTKKAKEAGADEEEIKKLEKAIEKAEARLEEVKKMM
B29: d4r4_design_ppi_213_dldesign_0_cycle1_af2pred (protein)
chain: GALEEAKKLVEEAAKLAEEGKLEEAKEKLKKAMDLAAEHEDPEVVREIAREAKKIVELAEKKKKEKEEKEKKEK
B30: d4r3_design_ppi_266_dldesign_0_cycle0_af2pred (protein)
chain: MEEKGNEVIERAKKKLEEGKKLAKEGELLKGYALAQSAEARAENAAEAAEKAGLEEVAKKAKEVAKEAKAAAEEIEKKRKEAEA
B31: d4r3_design_ppi_402_dldesign_0_cycle1_af2pred (protein)
chain: EEEEKKKAEELKKFLEEQNKKRKEVAELAKKYPEVAPYAKAYAKAQNEAFEYYDVDKEKSAKALAEAEKYEAKINALLAKL
B32: d4r4_design_ppi_90_dldesign_0_cycle1_af2pred (protein)
chain: MTKEEAERMIKILKERLEKIKKAGKEKGEEMQKIAKELEEALKKAEEAFKKDPEKAGAYFQEARQIAAEGEFKEK
B33: d4r3_design_ppi_300_dldesign_0_cycle0_af2pred (protein)
chain: SAEELAKKAKEEVEKAEKEAEEAAAKDKKAGAAKYAEAAQLAYQKAGELDASKENKEEAEEMRERGRELAKKARELEA
B34: d4r4_design_ppi_225_dldesign_0_cycle0_af2pred (protein)
chain: AELRERAEAAERRFEAAKARLKEALEKGDKSRAYGEAFRLKHIAEVARRLAAEVRAAATTEEQRELAERLEELAREAEALAEEALKK
B35: d4r4_design_ppi_128_dldesign_0_cycle1_af2pred (protein)
chain: SSAEQAAKLRAELDAAAAAAAAAIAAAAGLTPAAAAAASAATIAAYKATASALIDAAFELSSDYGRSIAKAAKEKLAALEAQAAALA
B36: d4r4_design_ppi_157_dldesign_0_cycle1_af2pred (protein)
chain: SKEEARKRGLESAEELKELVEEGIPVEAVGAIAASDVEWLMKYPYGEYAAEALIEALEKYNPVMGEKAREAYEEAKERKAK
B37: d4r4_design_ppi_102_dldesign_0_cycle1_af2pred (protein)
chain: EEEKVKKAAEKAIKLAKETAEKAYKAAKKVKDKEYKEKFKEITLLALEAKALARAGKALGNKELVEAAKKLAEEAKEKLEKLEKEAE
B38: d4r4_design_ppi_34_dldesign_0_cycle1_af2pred (protein)
chain: AEELVKEAAKHIQEARSLINAAEQYVKLGKEKLEEAKEDLKKAEEHIEKAKELAKKAKEAGADEEDVKKLEEAIEKAKKKLEEVKKLI

target: VTCN1, Q7Z7D3
Sequence (Q7Z7D3 whole entry): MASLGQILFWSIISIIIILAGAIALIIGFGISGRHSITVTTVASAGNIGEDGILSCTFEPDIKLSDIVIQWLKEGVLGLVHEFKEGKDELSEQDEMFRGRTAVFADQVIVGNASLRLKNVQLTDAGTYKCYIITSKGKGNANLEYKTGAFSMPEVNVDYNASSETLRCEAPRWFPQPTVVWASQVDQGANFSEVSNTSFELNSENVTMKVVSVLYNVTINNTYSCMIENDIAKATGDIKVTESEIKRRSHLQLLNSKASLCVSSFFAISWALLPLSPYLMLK

Binding in a display sort, inactive:
B1 not found
B2 not found
B3 not found
B4 not found
B5 not found
B6 not found
B7 not found
B8 not found
B9 not found
B10 not found
B11 not found
B12 not found
B13 not found
B14 not found
B15 not found
B16 not found
B17 not found
B18 not found
B19 not found
B20 not found
B21 not found
B22 not found
B23 not found
B24 not found
B25 not found
B26 not found
B27 not found
B28 not found
B29 not found
B30 not found
B31 not found
B32 not found
B33 not found
B34 not found
B35 not found
B36 not found
B37 not found
B38 not found
